Measured values taken from the supplement of paper PMC3545927.
Some of the results follow. The hit rate among all sequences tested is not known here.

Biological target: furin, P09958
Assay: furin cleavage Z-score vs untreated control; higher = more cleavage, active = 3.5 or more, inactive = 1 or less, 8 variable residues between constant flanks
Procedure, shortened: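 Reactions of 0.01 ml ran for 7.5, 15 or 30 min in 50 mM HEPES pH 7.5 with CaCl2 and NaCl, at 1:10 enzyme:substrate. In them, purified furin acted on bead-held 8-mer peptides fused to a cDNA oligonucleotide. The cleavage Z-score was obtained by lowess-adjusting log sequencing counts of released DNA against furin-free reactions and scaling by median absolute deviation.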

Chain of furin, P09958 (P09958 whole entry): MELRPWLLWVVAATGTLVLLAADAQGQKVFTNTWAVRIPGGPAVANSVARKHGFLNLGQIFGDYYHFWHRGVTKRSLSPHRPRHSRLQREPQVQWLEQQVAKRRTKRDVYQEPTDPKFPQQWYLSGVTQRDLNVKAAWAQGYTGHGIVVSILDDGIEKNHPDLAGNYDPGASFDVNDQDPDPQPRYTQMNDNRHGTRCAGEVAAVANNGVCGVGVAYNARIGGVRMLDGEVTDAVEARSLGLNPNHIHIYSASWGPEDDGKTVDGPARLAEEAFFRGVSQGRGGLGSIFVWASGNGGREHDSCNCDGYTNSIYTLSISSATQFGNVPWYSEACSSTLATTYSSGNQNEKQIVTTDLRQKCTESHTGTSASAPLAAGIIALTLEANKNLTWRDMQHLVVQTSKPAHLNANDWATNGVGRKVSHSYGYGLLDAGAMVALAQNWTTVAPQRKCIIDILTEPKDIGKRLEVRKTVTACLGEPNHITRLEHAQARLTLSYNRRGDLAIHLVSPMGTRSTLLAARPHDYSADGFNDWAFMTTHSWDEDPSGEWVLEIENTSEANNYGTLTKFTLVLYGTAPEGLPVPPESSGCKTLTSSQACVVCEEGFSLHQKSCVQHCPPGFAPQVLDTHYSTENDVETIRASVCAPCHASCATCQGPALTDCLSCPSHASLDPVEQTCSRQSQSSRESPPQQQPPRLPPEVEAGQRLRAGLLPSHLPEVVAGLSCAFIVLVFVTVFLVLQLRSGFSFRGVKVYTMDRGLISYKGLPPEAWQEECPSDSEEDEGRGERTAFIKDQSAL

Row | Sequence | furin cleavage Z-score (7.5 min) | furin cleavage Z-score (15 min) | furin cleavage Z-score (30 min)
1 | CARTGRACECAGNASASA [FS-2464] | -0.465 (inactive) | 0.257 (inactive) | 0.474 (inactive)
2 | CAALVRTRRCAGNASASA [FS-214] | 5.77 (active) | 6.03 (active) | 5.43 (active)
3 | CAHFKRTRRSAGNASASA [FS-1532] | 10.4 (active) | 10.2 (active) | 8.6 (active)
4 | CAVTRRKGRCAGNASASA [FS-1294] | 3.46 | 5.29 (active) | 5.86 (active)
5 | CAALLRTRRSAGNASASA [FS-972] | 8.62 (active) | 7.98 (active) | 4.19 (active)
6 | CAVTRHADVIAGNASASA [HC727] | -0.38 (inactive) | 1 | -0.771 (inactive)
7 | CAALVVGVVCAGNASASA [HC1106] | -0.352 (inactive) | -0.584 (inactive) | -0.588 (inactive)
8 | CAALVMAQLLAGNASASA [HC326] | 0.829 (inactive) | 0.666 (inactive) | -0.00652 (inactive)
9 | CATALNCNDSAGNASASA [HC373] | -0.291 (inactive) | 1.13 | -0.956 (inactive)
10 | CADPNIRTGVAGNASASA [HC798] | -0.151 (inactive) | 0.395 (inactive) | 0.163 (inactive)
11 | CATTPCKGSWAGNASASA [HC71] | 1.27 | 0.748 (inactive) | 0.0767 (inactive)
12 | CAMEECSQHNAGNASASA [HC1781] | 1.41 | 1.49 | 0.115 (inactive)
13 | CATTPCSGGWAGNASASA [HC1916] | -1.1 (inactive) | -1.09 (inactive) | -1.17 (inactive)
14 | CAMPKKTRRSAGNASASA [FS-1140] | 9.94 (active) | 11.9 (active) | 9.14 (active)
15 | CARLCRKRRCAGNASASA [FS-1478] | 5.9 (active) | 6.48 (active) | 7.28 (active)
16 | CARLASCRPLAGNASASA [HC388] | -0.427 (inactive) | -1.06 (inactive) | -2.04 (inactive)
17 | CARAGRACEGAGNASASA [FS-2882] | 0.299 (inactive) | -0.431 (inactive) | 0.946 (inactive)
18 | CARAGRSGKEAGNASASA [FS-1990] | 0.457 (inactive) | 0.0281 (inactive) | -1.58 (inactive)
19 | CAGITGDNTTAGNASASA [HC1340] | 0.448 (inactive) | -1.88 (inactive) | -0.26 (inactive)
20 | CARAGRSKRTAGNASASA [FS-486] | 10.8 (active) | 9.36 (active) | 7.48 (active)
21 | CAWISSECTTAGNASASA [HC1142] | -0.663 (inactive) | -0.247 (inactive) | 0.84 (inactive)
22 | CARIKRGNTTAGNASASA [FS-2952] | 4.9 (active) | 5.56 (active) | 4.43 (active)
23 | CARKKKRQSLAGNASASA [FS-2153] | 0.376 (inactive) | 0.239 (inactive) | 0.449 (inactive)
24 | CARAGRSKGTAGNASASA [FU10] | 1.67 | 1.52 | 0.0134 (inactive)

Row | Sequence | furin cleavage Z-score (7.5 min) | furin cleavage Z-score (15 min) | furin cleavage Z-score (30 min)
25 | CARIKRRKSLAGNASASA [FS-2953] | 2.28 | 3.44 | 5 (active)
26 | CAPLKRSMSLAGNASASA [FS-2875] | 2.28 | 0.41 (inactive) | 0.484 (inactive)
27 | CARAGRSAPLAGNASASA [FS-2883] | 2.27 | 5.01 (active) | 3.82 (active)
28 | CALLLAVFGPAGNASASA [HC606] | -1.28 (inactive) | -0.292 (inactive) | 0.343 (inactive)
29 | CAVVCCVMSYAGNASASA [HC103] | -1.06 (inactive) | -0.0414 (inactive) | -1.47 (inactive)
30 | CARIKRSAPLAGNASASA [FS-2954] | 11.4 (active) | 11.4 (active) | 10.2 (active)
31 | CASTPCSAPLAGNASASA [HC2559] | -0.781 (inactive) | 0.424 (inactive) | 0.232 (inactive)
32 | CARKSRWAKLAGNASASA [FS-2982] | -0.417 (inactive) | 0.0632 (inactive) | 3.23
33 | CAPRSRARKLAGNASASA [FS-842] | 0.0836 (inactive) | 1.96 | -0.483 (inactive)
34 | CARIKRQHSSAGNASASA [FS-1898] | 4.55 (active) | 5.06 (active) | 4.01 (active)
35 | CATFYGMWPLAGNASASA [HC555] | -1.22 (inactive) | -0.0659 (inactive) | 1.29
36 | CARVWRATSSAGNASASA [FS-2110] | 1.3 | 0.783 (inactive) | 0.938 (inactive)
37 | CARIKRSRKLAGNASASA [FS-3156] | 7.25 (active) | 9.58 (active) | 9.07 (active)
38 | CARLKRLCSSAGNASASA [FS-2990] | 0.399 (inactive) | -0.446 (inactive) | 0.202 (inactive)
39 | CAEREVPCHRAGNASASA [HC2432] | 0.541 (inactive) | 0.603 (inactive) | 1.7
40 | CAEYVVLLFLAGNASASA [HC519] | -0.402 (inactive) | 0.168 (inactive) | -0.326 (inactive)
41 | CACFAWYLKGAGNASASA [HC547] | -1.21 (inactive) | -0.696 (inactive) | 0.991 (inactive)
42 | CARRRRTAFAAGNASASA [FS-2798] | 5.77 (active) | 8.03 (active) | 7.17 (active)
43 | CARRRRRTAIAGNASASA [FS-2080] | 4.79 (active) | 6.3 (active) | 6.06 (active)
44 | CAAARVTAILAGNASASA [HC1131] | 0.0621 (inactive) | 1.08 | -0.5 (inactive)
45 | CARRRRTAILAGNASASA [FS-2799] | 5.32 (active) | 8.15 (active) | 8.93 (active)
46 | CARRRRTALAAGNASASA [FS-2800] | 7.39 (active) | 9.46 (active) | 7.26 (active)
47 | CARRRRKVLAAGNASASA [FS-2181] | -0.244 (inactive) | 1.09 | 1.13
